Compound activity (PubChem BioAssay)
A selection follows.
aSyn 5UTR act: Activators via SNCA 5'UTR binding, MLPCN. alpha-synuclein 5'UTR reporter, activators screen. activity score, % (tested at 7.5 µM), hits read low. 300,000 tested, 7.1% active. AID 1814; in the data active = activity score below about -60%
The depositor's hits bear a star.

How did FC(F)Sc1ccc(NC(=S)NC2CCCC2)cc1 do in these assays?
aSyn 5UTR act: -105*

How did CCN=C1S/C(=C\c2ccc(O)c(OCC)c2)C(=O)N1CC do in these assays?
aSyn 5UTR act: 68

How did C/C(CC(=O)Nc1ccc(C)c(Cl)c1)=N\NC(=O)c1ccccn1 do in these assays?
aSyn 5UTR act: -71*

What do the screens show for `Cc1ccc(N/N=C/c2ccc3c(c2)OCCO3)cc1Cl`?
aSyn 5UTR act: -87*

Results for Cc1cc(C2=NNC(=NC3CC3)SC2)c(C)n1-c1ccccc1 ?
aSyn 5UTR act: 95

How did Brc1cccc(-c2n[nH]c(-c3ccccc3)n2)c1 do in these assays?
aSyn 5UTR act: -77*

Results for COC(=O)c1cc(-c2ccc(C)cc2)n[nH]1 ?
aSyn 5UTR act: -106*

Results for COc1nc(Nc2nc3ccccc3c(=O)[nH]2)nc2ccc(C)cc12 ?
aSyn 5UTR act: 90

How did CC(C)CN1CCC(=O)N(CCSc2ccccc2)CC1 do in these assays?
aSyn 5UTR act: -107*

Results for CC(/C=N/NC(=O)CSc1ccccn1)=C\c1ccc(C(C)C)cc1 ?
aSyn 5UTR act: -254*

What do the screens show for `Cc1ccc(C(=O)COC(=O)c2ccc(O)cc2)cc1`?
aSyn 5UTR act: -182*

How did O=C(NCCCN1CCc2ccccc2C1)Nc1ccc(Cl)cc1 do in these assays?
aSyn 5UTR act: -110*

What do the screens show for `CC(C)(C)Cc1nnc(NC(=O)c2ccco2)s1`?
aSyn 5UTR act: -77*

What do the screens show for `COc1cc(NC(=S)NC(=O)c2c(OC)cccc2OC)ccc1NC(=O)c1cccs1`?
aSyn 5UTR act: -95*

How did CC1Sc2n(c3ccccc3[n+]2C)N=C1c1ccccc1 (stereo not drawn) do in these assays?
aSyn 5UTR act: -63*

What do the screens show for `Cc1ccc(/C=N/c2sc3c(c2C#N)CCC3)s1`?
aSyn 5UTR act: -146*

How did Cc1ccc(OCC(=O)Nc2ccc(F)cc2)cc1C do in these assays?
aSyn 5UTR act: -74*

Results for Cc1cc(C)n2nc(C(=O)Nc3ccc4c(c3)OCO4)cc2n1 ?
aSyn 5UTR act: -84*

How did Clc1ccc(-c2n[nH]c3c2Cc2ccccc2-3)cc1Cl do in these assays?
aSyn 5UTR act: -66*

How did Cc1ccc(Nc2nc(N)nc(CSC(=S)N3CCOCC3)n2)c(C)c1 do in these assays?
aSyn 5UTR act: -93*

How did O=C(/C=C/c1ccc(N2CCC(c3ccccc3)=N2)cc1)c1ccccc1 do in these assays?
aSyn 5UTR act: -67*

How did Clc1ccc(-n2nnc(-c3nccs3)n2)cc1Cl do in these assays?
aSyn 5UTR act: -92*

What do the screens show for `Cc1cc(/C=C2\SC(=S)N(Cc3ccco3)C2=O)c(C)n1-c1ccccc1`?
aSyn 5UTR act: -74*

Results for Cc1cnc(C(=O)Nc2ccc(C(C)C)cc2)cn1 ?
aSyn 5UTR act: -142*

How did COc1cccc(C(=O)Nc2nc3ccccc3[nH]2)c1 do in these assays?
aSyn 5UTR act: 63

What do the screens show for `Cc1ccc(OCc2cc(C(=O)N3CCC(C(O)C(C)C)CC3)no2)cc1C` (stereo not drawn)?
aSyn 5UTR act: -80*

How did COc1ccc2c(c1)CCc1sc(NC(=O)c3ccco3)nc1-2 do in these assays?
aSyn 5UTR act: -114*

How did CCOc1ncccc1C(=O)Nc1nc(SC)ns1 do in these assays?
aSyn 5UTR act: -108*

Results for Cc1ccc(CNc2nc(C)cs2)cc1 ?
aSyn 5UTR act: -112*

How did COc1cccc(NC(=O)N2CCCCCC2)c1 do in these assays?
aSyn 5UTR act: -88*

What do the screens show for `Cc1occc1C(=O)Nc1nnc(-c2cccs2)s1`?
aSyn 5UTR act: -351*

How did CSc1ccc(C(=O)/C=C/c2ccc(N)cc2)cc1 do in these assays?
aSyn 5UTR act: -204*

What do the screens show for `Cc1cccnc1NC(=S)NC(=O)c1oc2ccccc2c1C`?
aSyn 5UTR act: -226*

Results for COc1cccc(N=NC2C(=O)N(C(N)=S)N=C2C)c1 (stereo not drawn) ?
aSyn 5UTR act: -95*

How did Nc1nc2ccccc2n1C(=O)CCc1ccccc1 do in these assays?
aSyn 5UTR act: -63*

Results for CCCOc1ccc(-c2nc(-c3ccc(N)cc3)cs2)cc1 ?
aSyn 5UTR act: -123*

What do the screens show for `Cc1ccc(NC(=O)Nc2cc(C)on2)cc1`?
aSyn 5UTR act: -143*

What do the screens show for `CCOc1ccc2nc(N3CCCC(C(=O)NC4CCCC4)C3)sc2c1` (stereo not drawn)?
aSyn 5UTR act: -70*

What do the screens show for `C=CCN(CC=C)C(=O)C1CCN(Cc2ccc(OCc3ccccc3)cc2)CC1`?
aSyn 5UTR act: -97*

What do the screens show for `COc1cccc(OCc2cc(C(=O)NC3CCOCC3)no2)c1`?
aSyn 5UTR act: -139*

Results for COC(=O)c1ccc(N2CCCCC2)c(N)c1 ?
aSyn 5UTR act: -92*

How did Cc1cc(C)nc(N/N=C/c2sccc2C)n1 do in these assays?
aSyn 5UTR act: -82*

Results for Nc1ccc2c(c1)COc1ccccc1O2 ?
aSyn 5UTR act: -133*

Results for O=C(CNc1cccc(F)c1)N1CCc2ccccc2C1 ?
aSyn 5UTR act: -195*

Results for CSc1ccccc1OCc1cc(C(=O)N2CCN(c3ccccc3)CC2C)no1 (stereo not drawn) ?
aSyn 5UTR act: -108*

How did Nc1nccc(/C=C/c2ccc(Cl)cc2)n1 do in these assays?
aSyn 5UTR act: -112*

How did CNC(C)C#Cc1ccc2c(=O)c3cc(C)c(C)cc3oc2c1 (stereo not drawn) do in these assays?
aSyn 5UTR act: -227*

Results for CN1/C(=C/C(=O)c2nc(S(C)(=O)=O)ncc2Cl)C(C)(C)c2ccccc21 ?
aSyn 5UTR act: 57

How did Nc1cc(-c2ccc(Br)cc2)[nH]n1 do in these assays?
aSyn 5UTR act: -90*

Results for COc1ccc(NC(=O)c2ccc3nc[nH]c3c2)cc1 ?
aSyn 5UTR act: -81*

How did O=C(OCc1nc2ccccc2s1)c1ccccc1O do in these assays?
aSyn 5UTR act: -137*

How did O=C(N/N=C/c1c[nH]c2ccccc12)c1cc(-c2ccccc2)n[nH]1 do in these assays?
aSyn 5UTR act: -72*

What do the screens show for `S=C(N/N=C/c1ccc2ncccc2c1)Nc1ccccc1`?
aSyn 5UTR act: 108

How did O=C(Nc1nnc(S(=O)(=O)N2CCOCC2)s1)c1cccc(F)c1 do in these assays?
aSyn 5UTR act: -102*

Results for COc1cccc(C2=CC(c3ccc(N(C)C)cc3)n3nnnc3N2)c1 (stereo not drawn) ?
aSyn 5UTR act: -76*

How did Nc1c(C(=O)NCc2ccco2)sc2nc3c(cc12)C(=O)CCC3 do in these assays?
aSyn 5UTR act: -94*

Results for CCOC(=O)c1ccc(NC(=S)N2CCC(O)CC2)cc1 ?
aSyn 5UTR act: -81*

What do the screens show for `COc1cc2c(C)nc3c(cnn3-c3ccccc3)c2cc1OC`?
aSyn 5UTR act: -240*

What do the screens show for `O=C(/C=C/c1ccc2c(c1)OCO2)Nc1nc2ccc(F)cc2s1`?
aSyn 5UTR act: -110*

What do the screens show for `COc1ccc(C(=O)Nc2ccc(/C(C)=N/NC(=O)c3ccccc3O)cc2)cc1OC`?
aSyn 5UTR act: -69*

How did C/C(=N\NC(=O)c1ccco1)c1ccc(NC(=O)c2ccccc2)cc1 do in these assays?
aSyn 5UTR act: -126*

What do the screens show for `N#Cc1c(NC(=O)c2cnccn2)sc2c1CCCC2`?
aSyn 5UTR act: -128*

How did CC(C)c1ccc(CNc2ncccn2)cc1 do in these assays?
aSyn 5UTR act: -128*

What do the screens show for `Cc1ccnc(NC(=O)c2sc3ccccc3c2Cl)c1`?
aSyn 5UTR act: 78

How did O=C1Nc2cc(C(=O)NCCCN3CCCC3)ccc2S/C1=C/c1ccccc1F do in these assays?
aSyn 5UTR act: -106*

How did COc1ccccc1NC(=S)NNC(=O)c1ccccc1 do in these assays?
aSyn 5UTR act: -101*

What do the screens show for `CCC1CCCCN1C(=O)c1ccc([N+](=O)[O-])o1` (stereo not drawn)?
aSyn 5UTR act: -79*
